# Measurements taken from PubChem BioAssay (NCI).
# About 83,000 compounds went through this panel and 20% of them were active in at least one assay; those are over-represented in the sample as a whole.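 Values shown are percent growth following 48 h exposure of cells in 96-well plates to a single concentration of compound; below 10 was considered active.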 Activity calls are given as the source filed them.
# Test system: SR leukemia
# Assay: NCI-60 one-dose screen, 48 h (100 = growth as untreated, 0 = no growth, -100 = all killed)
# Details: 10 µM unless noted
row,SMILES,growth
1,O=C(NCCCN1CCOCC1)c1cccc(N2C(=O)/C(=C/c3ccc(F)cc3)SC2=S)c1,98.9% (inactive)
2,CC(C)NC1CCC(Nc2ccnc3cc(Cl)ccc23)CC1 (stereo not drawn),84% (inactive)
3,Fc1ccc(-c2nn(-c3ccccc3)cc2-c2nc3ccccc3o2)cc1,43.6% (inactive)
4,COc1ccc(C/C(C)=C(/c2ccc(OCCN3CCCCC3)cc2)c2ccc(OC(=O)NCc3ccccc3)cc2)cc1,-58% (active)
5,Cn1cc(-c2nonc2-c2c[nH]c3ccc(Br)cc23)c2cc(Br)ccc21,20.5% (inactive)
6,Cn1c(=O)c2c(nc(NC3=NS(=O)(=O)c4ccccc43)n2CC(=O)N2CCc3ccccc32)n(C)c1=O,124% (inactive)
7,Clc1ccc(Nc2nnc(COc3ccccc3)c3ccccc23)cc1,-20.6% (active)
8,O=[N+]([O-])c1ccc(S(=O)(=O)N2CCN(C3=NS(=O)(=O)c4ccccc4N3c3ccccc3)CC2)cc1,40.5% (inactive)
9,CCNC(=O)c1[nH]cc(-c2ccccc2)c1-c1cc(OC)c2c(c1OC)OCO2,93% (inactive)
10,COCCn1c(-c2csc(-c3cn(C)c4ccc(OC)cc34)n2)cc2cccnc21,18.4% (inactive)
11,S=C(Nc1ccc(-c2nc(N3CCOCC3)c3cccn3n2)cc1)Nc1cccnc1,36.7% (inactive)
12,COc1cc(CNC(=O)CCCC/C=C/C(C)C)ccc1OCc1nnc(Nc2ccc([N+](=O)[O-])cc2)o1,64.2% (inactive)
13,N#CC1=C(c2ccc(Cl)cc2)Nc2c(c(-c3ccc(Cl)cc3)nn2-c2ccccc2)C12C(=O)Nc1ccc(Cl)cc12 (stereo not drawn),14.1% (inactive)
14,CCOC(=O)/C=C1\S/C(=N\Nc2cc(=O)[nH]c3ccc(Cl)cc23)N(c2ccccc2)C1=O,4.23% (active)
15,COc1cccc(NC(=O)Cn2cc(CN3CCN(c4ccnc5cc(Cl)ccc45)CC3)nn2)c1,97.2% (inactive)
16,COc1cc(N2C(=O)[C@H](O)C2c2ccc(SC)cc2)cc(OC)c1OC (stereo partly drawn),3.99% (active)
17,CSc1nnc(-c2cnn3c2NC(c2ccccc2)C3)n1-c1ccc(C(F)(F)F)cc1 (stereo not drawn),17.2% (inactive)
18,N=C(N)c1ccc(-c2ccc(-c3ccc(F)cc3)o2)o1,-8.15% (active)
19,CC1=NN(c2nc(SCC(=O)Nc3nc4ccc(C)cc4s3)nc(-c3ccccc3)c2C#N)C(=O)C1,87.2% (inactive)
20,C/C(Nc1ccc(Cl)c(Cl)c1)=C1\CCOC1=O,83.6% (inactive)

row,SMILES,growth
1,N#Cc1cccc(-c2c(-c3ccc4ccccc4c3)oc3ccccc3c2=O)c1,9.67% (active)
2,CC(C)N1CCN(Cc2ccc3c(NNC(=O)c4ccccc4)nc4cc(F)ccc4n23)CC1,8.09% (active)
3,O=S(=O)(NCCCNc1nccc(-c2c(-c3ccc(F)c(O)c3)nc3occn23)n1)c1ccccc1,70.2% (inactive)
4,O=C1NCCC12CCN(c1c(Cl)cncc1-c1ccc(O)cc1)CC2,94.3% (inactive)
5,Cc1cccnc1NC(=S)Nc1ncccc1C,88.5% (inactive)
6,COc1ccc2c3c([nH]c2c1)C(=O)c1nc(C)ccc1C3=O,37.4% (inactive)
7,CC1Cc2c(Cl)ncnc2N(C)c2ccc(F)cc21 (stereo not drawn),95.3% (inactive)
8,O=C1c2cc(Cl)ccc2S(=O)(=O)c2c(NCCCNCCO)nc3ccccc3c21,-9.98% (active)
9,O=C(c1ccc(Cl)cc1)N1CCN(c2ccnc3cc(Cl)ccc23)CC1,122% (inactive)
10,Cc1nnc(NC(=O)c2nc(S(=O)(=O)Cc3ccc(F)cc3)ncc2Cl)s1,1.43% (active)
11,COc1ccc2[nH]cc(-c3nc(-c4cn(C)c5c(Cl)nccc45)cs3)c2c1,13.9% (inactive)
12,COc1ccc(/C(C)=C(/c2ccc(OCCCN(C)C)cc2)c2ccc(OC(=O)Cc3ccccc3)cc2)cc1,-0.597% (active)
13,CCOc1nc(-c2ccccc2)cc2c(O)c(C(=O)NN)[nH]c(=O)c12,90.8% (inactive)
14,Cn1c(=O)c2[nH]c(N/N=C/c3ccccc3Br)nc2n(C)c1=O,89.7% (inactive)
15,Clc1ccc(Sc2cnc(-c3ccccc3)o2)cc1,90% (inactive)
16,O=C(Nc1nn(-c2ccc(Cl)cc2Cl)nc1-c1ccccc1)c1ccccc1,46% (inactive)
17,Cc1ccc(/C=N/Nc2nc(Nc3ccccc3)nc(-n3nc(C)cc3C)n2)cc1,36.2% (inactive)
18,O=C(Nc1cc(Cl)ccc1O)c1ccc(Nc2ccnc(C(F)(F)F)c2)cc1,23.7% (inactive)
19,CC(C)(C)c1cc(-c2nc3ccc(N4CCN(S(C)(=O)=O)CC4)cc3[nH]2)cc(C(C)(C)C)c1O,56.2% (inactive)

# Test system: RPMI-8226 leukemia
# Assay: as above
# Details: 10 µM unless noted
row,SMILES,growth
1,O=C(NCCCN1CCOCC1)c1cccc(N2C(=O)/C(=C/c3ccc(F)cc3)SC2=S)c1,102% (inactive)
2,CC(C)NC1CCC(Nc2ccnc3cc(Cl)ccc23)CC1 (stereo not drawn),76% (inactive)
3,Fc1ccc(-c2nn(-c3ccccc3)cc2-c2nc3ccccc3o2)cc1,48.2% (inactive)
4,COc1ccc(C/C(C)=C(/c2ccc(OCCN3CCCCC3)cc2)c2ccc(OC(=O)NCc3ccccc3)cc2)cc1,-62.3% (active)
5,Cn1cc(-c2nonc2-c2c[nH]c3ccc(Br)cc23)c2cc(Br)ccc21,41.3% (inactive)
6,Cn1c(=O)c2c(nc(NC3=NS(=O)(=O)c4ccccc43)n2CC(=O)N2CCc3ccccc32)n(C)c1=O,108% (inactive)
7,Clc1ccc(Nc2nnc(COc3ccccc3)c3ccccc23)cc1,-25.3% (active)
8,O=[N+]([O-])c1ccc(S(=O)(=O)N2CCN(C3=NS(=O)(=O)c4ccccc4N3c3ccccc3)CC2)cc1,58.7% (inactive)
9,CCNC(=O)c1[nH]cc(-c2ccccc2)c1-c1cc(OC)c2c(c1OC)OCO2,99% (inactive)
10,COCCn1c(-c2csc(-c3cn(C)c4ccc(OC)cc34)n2)cc2cccnc21,65.4% (inactive)
11,S=C(Nc1ccc(-c2nc(N3CCOCC3)c3cccn3n2)cc1)Nc1cccnc1,19% (inactive)
12,COc1cc(CNC(=O)CCCC/C=C/C(C)C)ccc1OCc1nnc(Nc2ccc([N+](=O)[O-])cc2)o1,52.3% (inactive)
13,N#CC1=C(c2ccc(Cl)cc2)Nc2c(c(-c3ccc(Cl)cc3)nn2-c2ccccc2)C12C(=O)Nc1ccc(Cl)cc12 (stereo not drawn),27.9% (inactive)
14,CCOC(=O)/C=C1\S/C(=N\Nc2cc(=O)[nH]c3ccc(Cl)cc23)N(c2ccccc2)C1=O,3.83% (active)
15,COc1cccc(NC(=O)Cn2cc(CN3CCN(c4ccnc5cc(Cl)ccc45)CC3)nn2)c1,48% (inactive)
16,COc1cc(N2C(=O)[C@H](O)C2c2ccc(SC)cc2)cc(OC)c1OC (stereo partly drawn),9.69% (active)
17,CSc1nnc(-c2cnn3c2NC(c2ccccc2)C3)n1-c1ccc(C(F)(F)F)cc1 (stereo not drawn),56.9% (inactive)
18,N=C(N)c1ccc(-c2ccc(-c3ccc(F)cc3)o2)o1,-2.26% (active)
19,CC1=NN(c2nc(SCC(=O)Nc3nc4ccc(C)cc4s3)nc(-c3ccccc3)c2C#N)C(=O)C1,110% (inactive)
20,C/C(Nc1ccc(Cl)c(Cl)c1)=C1\CCOC1=O,61.3% (inactive)

row,SMILES,growth
1,N#Cc1cccc(-c2c(-c3ccc4ccccc4c3)oc3ccccc3c2=O)c1,46.2% (inactive)
2,CC(C)N1CCN(Cc2ccc3c(NNC(=O)c4ccccc4)nc4cc(F)ccc4n23)CC1,26.5% (inactive)
3,O=S(=O)(NCCCNc1nccc(-c2c(-c3ccc(F)c(O)c3)nc3occn23)n1)c1ccccc1,78.2% (inactive)
4,O=C1NCCC12CCN(c1c(Cl)cncc1-c1ccc(O)cc1)CC2,85.5% (inactive)
5,Cc1cccnc1NC(=S)Nc1ncccc1C,80.9% (inactive)
6,COc1ccc2c3c([nH]c2c1)C(=O)c1nc(C)ccc1C3=O,45.4% (inactive)
7,CC1Cc2c(Cl)ncnc2N(C)c2ccc(F)cc21 (stereo not drawn),98.4% (inactive)
8,O=C1c2cc(Cl)ccc2S(=O)(=O)c2c(NCCCNCCO)nc3ccccc3c21,-22.2% (active)
9,O=C(c1ccc(Cl)cc1)N1CCN(c2ccnc3cc(Cl)ccc23)CC1,75.9% (inactive)
10,Cc1nnc(NC(=O)c2nc(S(=O)(=O)Cc3ccc(F)cc3)ncc2Cl)s1,37% (inactive)
11,COc1ccc2[nH]cc(-c3nc(-c4cn(C)c5c(Cl)nccc45)cs3)c2c1,44.7% (inactive)
12,COc1ccc(/C(C)=C(/c2ccc(OCCCN(C)C)cc2)c2ccc(OC(=O)Cc3ccccc3)cc2)cc1,48.1% (inactive)
13,CCOc1nc(-c2ccccc2)cc2c(O)c(C(=O)NN)[nH]c(=O)c12,103% (inactive)
14,Cn1c(=O)c2[nH]c(N/N=C/c3ccccc3Br)nc2n(C)c1=O,105% (inactive)
15,Clc1ccc(Sc2cnc(-c3ccccc3)o2)cc1,89.7% (inactive)
16,O=C(Nc1nn(-c2ccc(Cl)cc2Cl)nc1-c1ccccc1)c1ccccc1,75.7% (inactive)
17,Cc1ccc(/C=N/Nc2nc(Nc3ccccc3)nc(-n3nc(C)cc3C)n2)cc1,32.9% (inactive)
18,O=C(Nc1cc(Cl)ccc1O)c1ccc(Nc2ccnc(C(F)(F)F)c2)cc1,-6.66% (active)
19,CC(C)(C)c1cc(-c2nc3ccc(N4CCN(S(C)(=O)=O)CC4)cc3[nH]2)cc(C(C)(C)C)c1O,79.5% (inactive)
